Records with an inconclusive call do not appear. Active and inactive are the calls of the source. Unless noted, calls come from the whole dose curve; as a rule, active = well fitted curve in the direction sought with a large enough effect in the repeat runs; inconclusive = weak or mixed curves; inactive = no such curve, though single readings can be large; an effect the other way counts as inactive or inconclusive.
Legend:
[1] = qHTS assay for small molecule agonists of the p53 signaling pathway (AID 651631; calls by dose curve; note: nearly all actives have a fitted effect of over 15% in size)
Method in brief: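 p53RE-bla HCT-116 cells; compounds 16 h, 37 °C; LiveBLAzer B/G FRET substrate 2 h RT; fluorescence intensity read-out, qHTS format.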

[2] = qHTS assay for small molecules that induce genotoxicity in human embryonic kidney cells expressing luciferase-tagged ATAD5 (AID 651632); note: nearly all actives have a fitted effect of over 15% in size
Method in brief: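 HEK293T cells carrying a luciferase reporter tagged to ATAD5 were exposed to compound or DMSO vehicle for 16 hr at 37C, 5% CO2. Amplite was added, and after 30 min at room temperature luciferase activity was read as a marker of ATAD5 induction.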

[3] = qHTS assay for small molecule agonists of the p53 signaling pathway - cell viability (AID 651633; calls by dose curve;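 note: p53RE-bla HCT reporter cells with a stable beta-lactamase p53 reporter; series mostly up to about 83 µM; nearly all actives have a fitted effect of over 30% in size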)
Method in brief: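 p53RE-bla cells were treated with compound for 16 hours at 37 C. Cytotoxicity was then measured as CellTiter-Glo luminescence after 30 min at room temperature.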

[4] = qHTS assay for small molecules that induce genotoxicity in human embryonic kidney cells expressing luciferase-tagged ATAD5 - cell viability (AID 651634; calls by dose curve; note: nearly all actives have a fitted effect of over 25% in size)
Method in brief: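 HEK293T cells expressing luciferase-tagged ATAD5 were exposed to compound or DMSO for 15.5 hr at 37C, 5% CO2. Viability was then read as live-cell protease activity by CellTiter-Fluor fluorescence after 30 min at 37C.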

[5] = qHTS assay to test for compound auto fluorescence at 590 nm (red) in HepG2 cells (AID 720674)
Method in brief: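 HepG2 cells, 2,000 per well in MEM with 10% FBS, attached overnight at 37 C, then got 23 nL compound or DMSO. After 1 hr at 37 C, 5% CO2, red fluorescence was read at 540/590 nm against Rose Bengal sodium as reference.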

[6] = qHTS assay to test for compound auto fluorescence at 535 nm (green) in HepG2 cells (AID 720675)
[7] = qHTS assay to test for compound auto fluorescence at 460 nm (blue) in HEK293 cells (AID 720678)
Method in brief: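 Auto fluorescence in the blue band was quantified as triamterene equivalency. HEK293 cells were seeded at 2,000/well, dosed after a 4-5 hr attachment, and kept overnight at 37C before the 405/460 nm reading.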

[8] = qHTS assay to test for compound auto fluorescence at 590 nm (red) in HEK293 cells (AID 720679)
Method in brief: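 Autofluorescence equivalency to Rose Bengal sodium, 540/590nm, in HEK293 cells exposed overnight to 23 nL compound per well.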

[9] = qHTS assay to test for compound auto fluorescence at 535 nm (green) in HEK293 cells (AID 720680)
[10] = qHTS assay to test for compound auto fluorescence at 460 nm (blue) in HEK293 cell free culture (AID 720681)
Method in brief: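 Compounds were added to cell-free DMEM with 10% FBS and fluorescence read directly. The blue channel used 405 nm excitation and 460 nm emission, with triamterene as the reference fluorophore.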

[11] = qHTS assay to test for compound auto fluorescence at 535 nm (green) in HEK293 cell free culture (AID 720682)
Method in brief: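 Cell-free medium (DMEM, 10% FBS) receives compound or DMSO by pintool. Plate read directly at Ex 485/Em 535 nm. Signal converted to fluorescein equivalency.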

[12] = qHTS assay to test for compound auto fluorescence at 590 nm (red) in HEK293 cell free culture (AID 720683)
Method in brief: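 Cell-free wells of DMEM with 10% FBS received compound, and intrinsic fluorescence was read at excitation/emission 540/590 nm. Values expressed as equivalence to Rose Bengal sodium.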

[13] = qHTS assay to test for compound auto fluorescence at 590 nm (red) in HepG2 cell free culture (AID 720684)
Method in brief: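 Compound was pinned into wells holding MEM with 10% FBS and no cells, and red fluorescence was read at Ex/Em 540/590 nm. Signal is expressed as auto fluorescence equivalency relative to Rose Bengal sodium.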

[14] = qHTS assay to test for compound auto fluorescence at 460 nm (blue) in HepG2 cell free culture (AID 720685)
Method in brief: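 Compound (23 nL) or DMSO pinned into cell-free MEM with 10% FBS; blue fluorescence read at 405/460 nm excitation/emission, expressed as auto-fluorescence equivalency to triamterene.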

[15] = qHTS assay to test for compound auto fluorescence at 535 nm (green) in HepG2 cell free culture (AID 720686)
[16] = qHTS assay to test for compound auto fluorescence at 460 nm (blue) in HepG2 cells (AID 720687)
Method in brief: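 HepG2 cells in MEM with 10% FBS, attached overnight at 37 C, were exposed to compound or DMSO for 1 hr at 37 C, 5% CO2. Blue fluorescence was read at 405/460 nm, with triamterene as reference fluorophore.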

[17] = qHTS assay for small molecule disruptors of the mitochondrial membrane potential - cell viability (AID 720634; calls by dose curve;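 note: human HepG2 liver cancer cells; series mostly up to about 83 µM; nearly all actives have a fitted effect of over 20% in size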)
Method in brief: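 HepG2 cells seeded overnight at 37 C, then exposed to compound or DMSO for 1 hr at 37 C, 5% CO2. m-MPI dye added, then CellTiter-Glo for 30 min at room temperature; viability read as ATP luminescence.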

[18] = qHTS assay for small molecule disruptors of the mitochondrial membrane potential (AID 720635); note: potency is the fitted concentration of half-maximal effect
Method in brief: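 HepG2 cells exposed to compound 1 hr at 37C, then Mito-MPS dye 30 min. Ratio read of aggregate (540/590 nm) versus monomer (490/535 nm) fluorescence.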

[19] = biological target: Glucocorticoid receptor (Homo sapiens) (UniProt P04150); assay: qHTS assay to identify small molecule agonists of the glucocorticoid receptor (GR) signaling pathway (AID 720691; active = well fitted activation curve with a large enough effect in the signal ratio in the repeat runs, not every such curve was filed as active; the % refers to the signal ratio)
Glucocorticoid receptor (Homo sapiens), sequence (P04150 whole entry, looked up): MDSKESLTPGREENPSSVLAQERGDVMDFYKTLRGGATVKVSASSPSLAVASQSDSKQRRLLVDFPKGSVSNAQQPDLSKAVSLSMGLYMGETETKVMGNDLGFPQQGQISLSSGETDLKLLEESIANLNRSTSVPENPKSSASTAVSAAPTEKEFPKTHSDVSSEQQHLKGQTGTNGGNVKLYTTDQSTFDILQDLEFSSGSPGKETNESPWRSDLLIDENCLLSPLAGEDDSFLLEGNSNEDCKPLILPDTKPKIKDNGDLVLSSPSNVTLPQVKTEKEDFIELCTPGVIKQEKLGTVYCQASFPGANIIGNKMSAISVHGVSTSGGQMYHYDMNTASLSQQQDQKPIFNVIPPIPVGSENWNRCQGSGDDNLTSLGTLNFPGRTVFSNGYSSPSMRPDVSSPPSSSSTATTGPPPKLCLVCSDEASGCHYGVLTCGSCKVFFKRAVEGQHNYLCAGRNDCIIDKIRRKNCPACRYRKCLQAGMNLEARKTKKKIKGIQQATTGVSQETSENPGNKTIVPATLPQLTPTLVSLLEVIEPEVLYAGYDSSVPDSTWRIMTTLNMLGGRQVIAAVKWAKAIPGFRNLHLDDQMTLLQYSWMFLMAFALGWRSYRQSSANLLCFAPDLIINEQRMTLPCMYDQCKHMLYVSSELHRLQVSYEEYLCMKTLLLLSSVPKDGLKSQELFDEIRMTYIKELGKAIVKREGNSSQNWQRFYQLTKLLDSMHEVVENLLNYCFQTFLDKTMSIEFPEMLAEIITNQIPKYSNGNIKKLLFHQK
Method in brief: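 GR-bla HeLa cells (beta-lactamase reporter under glucocorticoid response element) were plated 4 h at 37 C/5% CO2, given compounds in DMSO, and incubated 18 h at 37 C. LiveBLAzer B/G FRET substrate was added for 2 h at room temperature, then fluorescence intensity read.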

[20] = biological target: Glucocorticoid receptor (Homo sapiens) (UniProt P04150); assay: qHTS assay to identify small molecule antagonists of the glucocorticoid receptor (GR) signaling pathway (AID 720692; active = well fitted inhibition curve with a large enough effect in the signal ratio in the repeat runs, not every such curve was filed as active; the % refers to the signal ratio)
Method in brief: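 GR-bla HeLa cells (beta-lactamase reporter under glucocorticoid response element) were pre-plated 4 h at 37 C, treated with compounds plus 5 nM dexamethasone (final) for 18 h, then read by LiveBLAzer B/G FRET fluorescence after 2 h.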

Measured: Potency

CNC(=O)Oc1ccc(N(C)C)c(C)c1
not listed: [17] | [18] | [19] | [20]
inactive: all other assays above

NC1=NC(=O)C(c2ccccc2)O1 (configuration not stated)
not listed: [4] | [11] | [13]
inactive: all other assays above

Nc1cnn(-c2ccccc2)c(=O)c1Cl
not listed: [10] | [17]
inactive: all other assays above

COC(=O)c1c(C(F)F)nc(C(F)(F)F)c(C2=NCCS2)c1CC(C)C
not listed: [16] | [17] | [18] | [19] | [20]
inactive: all other assays above

COc1cccc(C(=O)NN(C(=O)c2cc(C)cc(C)c2)C(C)(C)C)c1C
not listed: [10] | [17] | [18] | [19] | [20]
inactive: all other assays above

CCN(CC)c1nc(C)cc(OP(=S)(OC)OC)n1
not listed: [5] | [13] | [16] | [17] | [18]
inactive: all other assays above

Cc1coc2c1CCC(C)C2 (configuration not stated)
active: [18] 25.1 µM
not listed: [4] | [10] | [11] | [13] | [20]
inactive: all other assays above

CNNC
not listed: [5] | [16] | [18] | [19]
inactive: all other assays above

CNC(=O)Oc1ccccc1C1OCCO1
not listed: [5] | [10] | [18]
inactive: all other assays above

CCS(=O)(=O)C(C)(C)S(=O)(=O)CC
not listed: [4] | [11] | [18] | [20]
inactive: all other assays above

CCC(Cl)[N+](=O)[O-] (configuration not stated)
not listed: [4] | [5] | [11] | [20]
inactive: all other assays above

COCC(=O)N(c1c(C)cccc1C)N1CCOC1=O
not listed: [4] | [12] | [16] | [18] | [19] | [20]
inactive: all other assays above

O=NN1CCCCC1
not listed: [4] | [16] | [18] | [20]
inactive: all other assays above

O=C(Oc1ccc(Br)cc1)N1CCN2CCC1CC2
not listed: [4] | [18] | [19] | [20]
inactive: all other assays above
